Source: PubChem BioAssay (Tox21)
Results filed as inconclusive are left out. Activity calls are given as the source filed them. Unless noted, the call rests on the fitted dose curve; in most records, active means well fitted curve in the direction sought with a large enough effect in the repeat runs; inconclusive means weak or mixed curves; inactive means no such curve, though single readings can be large; an effect the other way counts as inactive or inconclusive.

Tests used:
[1] = target: Estrogen receptor beta (Homo sapiens) (UniProt Q92731); test: qHTS assay to identify small molecule agonists of the estrogen receptor beta (ER-beta) signaling pathway (AID 1259377; active means well fitted activation curve with a large enough effect in the signal ratio in the repeat runs, not every such curve was filed as active; the % refers to the signal ratio)
Sequence of Estrogen receptor beta (Homo sapiens) (Q92731 whole entry, looked up): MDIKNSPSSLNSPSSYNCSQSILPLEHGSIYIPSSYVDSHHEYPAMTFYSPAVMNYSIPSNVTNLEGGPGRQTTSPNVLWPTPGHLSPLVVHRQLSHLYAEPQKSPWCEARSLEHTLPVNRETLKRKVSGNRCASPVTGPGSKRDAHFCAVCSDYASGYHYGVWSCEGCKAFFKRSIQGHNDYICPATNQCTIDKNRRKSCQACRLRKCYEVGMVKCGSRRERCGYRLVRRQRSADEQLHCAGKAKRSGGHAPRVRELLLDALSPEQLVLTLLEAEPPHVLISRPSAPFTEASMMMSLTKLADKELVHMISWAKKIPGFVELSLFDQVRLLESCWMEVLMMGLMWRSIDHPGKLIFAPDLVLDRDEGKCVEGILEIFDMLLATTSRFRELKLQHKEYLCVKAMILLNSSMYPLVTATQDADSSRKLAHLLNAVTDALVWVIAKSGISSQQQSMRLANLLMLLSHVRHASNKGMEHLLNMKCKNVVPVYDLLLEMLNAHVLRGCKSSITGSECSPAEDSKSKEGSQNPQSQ
In short: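 A UAS-controlled beta-lactamase reporter in ER-beta-UAS-bla HEK293T cells reports receptor activation. Compounds act for 16 hr at 37C in 2% charcoal-stripped serum, and a FRET substrate is read by fluorescence after 2 hours.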

[2] = target: Estrogen receptor beta (Homo sapiens) (UniProt Q92731); test: qHTS assay to identify small molecule antagonists of the estrogen receptor beta (ER-beta) signaling pathway (AID 1259378; active means well fitted inhibition curve with a large enough effect in the signal ratio in the repeat runs, not every such curve was filed as active; the % refers to the signal ratio)
In short: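 ER-beta-UAS-bla HEK293T (GripTite) cells in 2% charcoal-stripped FBS medium were preincubated 6 hr at 37C, dosed with compound, then stimulated with 1 nM E2 (final) for 16 hr; beta-lactamase reporter read by B/G FRET fluorescence after 2 hr substrate loading.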

[3] = qHTS assay to identify small molecule agonists of the androgen receptor (AR) signaling pathway in the presence of an antagonist - cell viability counter screen (AID 1259379);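 further: MDA-kb2 human breast cancer cells carrying an MMTV luciferase reporter; series mostly up to about 92 µM; nearly all actives have a fitted effect of over 25% in size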
In short: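 Viability counter screen: CellTiter-Fluor fluorescence, measured in the same wells as the luciferase read-out. MDA-kb2 cells, 3,000/well, with nilutamide at 3.0uM final and compounds at 15 concentrations, 16 hr at 37C, 0% CO2.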

[4] = qHTS assay to identify small molecule agonists of the estrogen receptor beta (ER-beta) signaling pathway - cell viability counter screen (AID 1259380); further: nearly all actives have a fitted effect of over 30% in size
In short: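 Luminescence read-out (CellTiter-Glo, 30 min, room temp) taken in the same wells as the beta-lactamase reporter assay; ER-beta-UAS-bla HEK293T cells exposed to DMSO-dissolved compounds for 16 hr at 37C in 2% charcoal-stripped FBS medium.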

[5] = qHTS assay to identify small molecule antagonists of the estrogen receptor beta (ER-beta) signaling pathway - cell viability counter screen (AID 1259382); further: series mostly up to about 92 µM; nearly all actives have a fitted effect of over 55% in size
In short: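 Luminescent ATP read-out (CellTiter-Glo, 30 min, RT) taken in the same wells as the bla reporter assay. HEK293T ER-beta-UAS-bla cells in 2% charcoal-stripped FBS were exposed to compounds with 1nM E2 for 16 hr at 37C.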

[6] = target: Estrogen receptor (Homo sapiens) (UniProt P03372); test: qHTS assay to identify small molecule agonists of the estrogen receptor alpha (ER-alpha) signaling pathway in the presence of an antagonist (AID 1259383; calls by dose curve; further: top concentration of the series differs between compounds; nearly all actives have a fitted effect of over 15% in size)
Sequence of Estrogen receptor (Homo sapiens) (P03372 whole entry, looked up): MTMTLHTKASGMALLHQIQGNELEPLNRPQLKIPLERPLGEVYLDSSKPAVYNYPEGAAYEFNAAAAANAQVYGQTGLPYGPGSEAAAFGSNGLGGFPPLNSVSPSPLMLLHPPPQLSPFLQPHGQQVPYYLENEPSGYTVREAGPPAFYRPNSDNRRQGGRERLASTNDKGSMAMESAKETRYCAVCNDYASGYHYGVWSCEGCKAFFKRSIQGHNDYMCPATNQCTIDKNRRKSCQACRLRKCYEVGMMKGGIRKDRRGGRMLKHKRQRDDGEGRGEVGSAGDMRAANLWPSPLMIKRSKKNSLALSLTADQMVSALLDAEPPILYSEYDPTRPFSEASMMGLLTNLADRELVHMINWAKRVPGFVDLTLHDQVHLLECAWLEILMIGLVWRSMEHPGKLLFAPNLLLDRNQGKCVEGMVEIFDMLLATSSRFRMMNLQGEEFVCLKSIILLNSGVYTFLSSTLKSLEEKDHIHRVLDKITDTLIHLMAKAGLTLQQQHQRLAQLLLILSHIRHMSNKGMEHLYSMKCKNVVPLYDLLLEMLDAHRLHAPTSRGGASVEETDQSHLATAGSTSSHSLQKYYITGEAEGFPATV
In short: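 Luciferase luminescence (ONE-Glo, 30min at room temperature) measured in VM7Luc4E2 cells after 22hr compound exposure at 15 concentrations, with 10.0nM ICI-182,780 final present; cells express endogenous ER-alpha and carry four EREs upstream of luciferase.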

[7] = qHTS assay to identify small molecule agonists or antagonists of the thyroid stimulating hormone receptor (TSHR) signaling pathway - wild type cell line counter screen (AID 1259384; calls by dose curve)
In short: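 Wild-type HEK293 cells were plated 18 h at 37 C/5% CO2, pin-dosed with compound plus Ro20-1724 medium, held 30 min at room temperature, then given cAMP-d2 and anti-cAMP-cryptate; fluorescence was read after 1 h. Fifteen concentrations, triplicate.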

[8] = target: Thyrotropin receptor (Homo sapiens) (UniProt P16473); test: qHTS assay to identify small molecule antagonists of the thyroid stimulating hormone receptor (TSHR) signaling pathway (AID 1259385; calls by dose curve; further: nearly all actives have a fitted effect of over 20% in size)
Sequence of Thyrotropin receptor (Homo sapiens) (P16473 whole entry, looked up): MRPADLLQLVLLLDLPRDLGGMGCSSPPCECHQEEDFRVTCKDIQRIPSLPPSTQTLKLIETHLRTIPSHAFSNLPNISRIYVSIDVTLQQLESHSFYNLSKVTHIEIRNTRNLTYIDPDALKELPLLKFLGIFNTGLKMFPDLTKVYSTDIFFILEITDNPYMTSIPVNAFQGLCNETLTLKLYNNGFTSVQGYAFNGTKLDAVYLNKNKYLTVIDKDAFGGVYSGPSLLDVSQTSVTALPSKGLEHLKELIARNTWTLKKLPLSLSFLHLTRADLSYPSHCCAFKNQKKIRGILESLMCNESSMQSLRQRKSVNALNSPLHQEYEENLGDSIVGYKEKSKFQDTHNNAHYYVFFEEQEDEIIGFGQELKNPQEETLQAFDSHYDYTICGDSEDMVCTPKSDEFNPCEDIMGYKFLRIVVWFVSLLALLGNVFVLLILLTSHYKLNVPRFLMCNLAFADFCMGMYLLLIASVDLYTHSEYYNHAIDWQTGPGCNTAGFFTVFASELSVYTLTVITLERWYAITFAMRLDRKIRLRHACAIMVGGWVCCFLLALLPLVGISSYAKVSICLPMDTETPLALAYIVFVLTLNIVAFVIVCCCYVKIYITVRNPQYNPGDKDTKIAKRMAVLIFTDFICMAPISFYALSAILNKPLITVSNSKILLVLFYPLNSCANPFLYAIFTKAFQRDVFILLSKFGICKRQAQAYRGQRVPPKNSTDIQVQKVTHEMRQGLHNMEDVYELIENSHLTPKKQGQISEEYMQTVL
In short: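 TSHR-HEK293 cells were plated and held 18 h at 37C/5% CO2, then given compound plus Ro20-1724 and stimulated with TSH at 1.5 ng/mL final. After 30 min at room temperature, cAMP was detected with cAMP-d2/anti-cAMP-cryptate (1 h) by fluorescence.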

[9] = qHTS assay to identify small molecule agonists of the estrogen receptor alpha (ER-alpha) signaling pathway in the presence of an antagonist - cell viability counter screen (AID 1259386);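 further: series mostly up to about 92 µM; cells exposed to compounds for 22 h at 37 °C before the viability read; nearly all actives have a fitted effect of over 30% in size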
In short: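 Read-out: CellTiter-Fluor fluorescence after 1hr reagent incubation, measured in the same wells as the luciferase readout. VM7Luc4E2 cells were exposed to 15 compound concentrations with 10.0nM ICI-182,780 for 22hr at 37C.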

[10] = target: Progesterone receptor (Homo sapiens) (UniProt P06401); test: qHTS assay to identify small molecule antagonists of the progesterone receptor (PR) signaling pathway (AID 1346795; active means well fitted inhibition curve with a large enough effect in the signal ratio in the repeat runs, not every such curve was filed as active; the % refers to the signal ratio)
Sequence of Progesterone receptor (Homo sapiens) (P06401 whole entry, looked up): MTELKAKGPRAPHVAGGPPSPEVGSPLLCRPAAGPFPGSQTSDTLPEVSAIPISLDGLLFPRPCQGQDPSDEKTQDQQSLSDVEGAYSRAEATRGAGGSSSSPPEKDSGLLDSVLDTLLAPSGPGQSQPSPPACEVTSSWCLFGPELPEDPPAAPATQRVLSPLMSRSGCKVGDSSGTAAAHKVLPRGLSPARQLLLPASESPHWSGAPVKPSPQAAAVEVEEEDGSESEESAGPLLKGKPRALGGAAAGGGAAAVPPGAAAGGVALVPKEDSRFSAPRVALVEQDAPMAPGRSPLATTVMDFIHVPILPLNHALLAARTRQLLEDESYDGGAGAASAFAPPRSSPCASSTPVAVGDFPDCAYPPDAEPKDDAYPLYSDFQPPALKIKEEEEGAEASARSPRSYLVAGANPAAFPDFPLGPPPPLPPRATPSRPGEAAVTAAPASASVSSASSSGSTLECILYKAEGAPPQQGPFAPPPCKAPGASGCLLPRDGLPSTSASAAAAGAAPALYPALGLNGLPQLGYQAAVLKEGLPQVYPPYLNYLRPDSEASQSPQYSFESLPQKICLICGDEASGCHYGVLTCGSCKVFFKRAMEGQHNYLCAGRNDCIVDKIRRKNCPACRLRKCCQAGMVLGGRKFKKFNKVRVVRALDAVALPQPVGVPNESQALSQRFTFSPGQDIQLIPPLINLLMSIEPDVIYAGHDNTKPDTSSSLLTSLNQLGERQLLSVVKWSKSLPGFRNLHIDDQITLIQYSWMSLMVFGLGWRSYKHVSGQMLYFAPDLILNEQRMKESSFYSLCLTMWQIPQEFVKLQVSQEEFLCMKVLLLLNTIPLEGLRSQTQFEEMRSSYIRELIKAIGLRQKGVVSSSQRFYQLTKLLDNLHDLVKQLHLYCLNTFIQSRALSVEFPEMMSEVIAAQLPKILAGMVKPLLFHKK
In short: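 HEK293T PR-UAS-bla reporter cells in charcoal-stripped serum (2%) received compound after a 6 hr settling period, followed by R5020 agonist at 1 nM final; 16 hr incubation preceded the FRET substrate step and fluorescence measurement.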

[11] = qHTS assay to identify small molecule antagonists of the progesterone receptor (PR) signaling pathway - cell viability counter screen (AID 1346798); further: series mostly up to about 92 µM; nearly all actives have a fitted effect of over 50% in size
In short: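 Same-well multiplex: after 16 hr at 37C with compound and R5020 stimulation, HEK293T cells carrying a UAS-bla reporter received LiveBLAzer substrate (2 hr RT), then CellTiter-Glo (30 min RT) for luminescent viability.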

[12] = qHTS assay to identify small molecule agonists of the progesterone receptor (PR) signaling pathway - cell viability counter screen (AID 1346799; calls by dose curve; further: nearly all actives have a fitted effect of over 45% in size)
In short: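 Counter screen for cytotoxicity: compound-treated PR-UAS-bla HEK293T cells (16 hr, 37C, 5% CO2) were assayed with CellTiter-Glo, luminescence measured after 30 min at room temperature.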

[13] = qHTS assay to identify small molecule antagonists of the TGF-beta/Smad signaling pathway - cell viability counter screen (AID 1346824); further: nearly all actives have a fitted effect of over 50% in size
In short: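 SBE-bla HEK 293T cells were plated overnight at 37 C, then given compounds in DMSO plus TGF-beta1 (added as 0.25 ng/mL solution) for 5 hr. After the bla read, CellTiter-Glo was added to the same wells and luminescence read after 30 min at room temperature.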

[14] = qHTS assay to identify small molecule agonists of the TGF-beta/Smad signaling pathway - cell viability counter screen (AID 1346829); further: top concentration of the series differs between compounds; nearly all actives have a fitted effect of over 45% in size
In short: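 Cytotoxicity counter screen: CellTiter-Glo luminescence (30 min, room temperature) measured in the SBE-bla HEK 293T reporter wells after 5 hr compound treatment at 37 C and the 2 hr substrate step.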

[15] = qHTS assay to identify small molecule agonists of the TGF-beta/Smad signaling pathway (AID 1346859; active means well fitted activation curve with a large enough effect in the signal ratio in the repeat runs, not every such curve was filed as active; the % refers to the signal ratio; further: series mostly up to about 77 µM)
In short: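 Smad-responsive beta-lactamase reporter cells (HEK 293T) received compounds from DMSO stocks after overnight attachment, were incubated 5 hr, then treated 2 hr with FRET substrate before dual-emission fluorescence measurement (405 nm excitation).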

[16] = target: Thyrotropin-releasing hormone receptor (Homo sapiens) (UniProt P34981); test: qHTS assay to identify small molecule agonists of the thyrotropin-releasing hormone receptor (TRHR) signaling pathway (AID 1346891; calls by dose curve;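 further: HEK293 cells expressing TRHR with calcium dye readout; series mostly up to about 58 µM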)
Sequence of Thyrotropin-releasing hormone receptor (Homo sapiens) (P34981 whole entry, looked up): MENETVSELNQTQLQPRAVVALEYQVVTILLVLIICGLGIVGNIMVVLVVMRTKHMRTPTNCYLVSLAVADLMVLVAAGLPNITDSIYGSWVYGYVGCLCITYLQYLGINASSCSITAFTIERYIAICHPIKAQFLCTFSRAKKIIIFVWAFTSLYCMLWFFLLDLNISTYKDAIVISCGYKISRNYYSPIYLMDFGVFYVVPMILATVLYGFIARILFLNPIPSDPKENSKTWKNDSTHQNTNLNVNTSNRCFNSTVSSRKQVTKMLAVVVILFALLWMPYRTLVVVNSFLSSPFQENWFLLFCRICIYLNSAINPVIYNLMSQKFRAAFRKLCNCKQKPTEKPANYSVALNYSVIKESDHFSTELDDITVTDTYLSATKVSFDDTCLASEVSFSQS
In short: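 Agonist-mode calcium mobilisation screen: TRHR-transfected HEK293 cells cultured overnight (18 h), dye-loaded for 2 h at 37 °C, exposed to compounds, and monitored by fluorescence for 3 min.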

[17] = Human pregnane X receptor (PXR) small molecule agonists, qHTS cell viability counter screen (AID 1346977); further: nearly all actives have a fitted effect of over 50% in size
In short: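 Measures live-cell protease fluorescence (CellTiter-Fluor) in PXR-Luc HepG2 cells treated 24hr with compounds at 37C. Cells had 5hr to attach before pin transfer of DMSO solutions.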

[18] = target: Progesterone receptor (Homo sapiens) (UniProt P06401); test: qHTS assay to identify small molecule agonists of the progesterone receptor (PR) signaling pathway (AID 1346784; calls by dose curve; further: nearly all actives have a fitted effect of over 30% in size)
In short: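 Agonist mode, quantitative HTS format in a HEK 293T line expressing a UAS-controlled beta-lactamase reporter; 16 hr compound exposure at 37C in 2% charcoal-stripped FBS, then LiveBLAzer B/G FRET fluorescence.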

[19] = target: Thyrotropin-releasing hormone receptor (Homo sapiens) (UniProt P34981); test: qHTS assay to identify small molecule antagonists of the thyrotropin-releasing hormone receptor (TRHR) signaling pathway (AID 1346877; active means well fitted inhibition curve with a large enough effect in the repeat runs, not every such curve was filed as active; further: series mostly up to about 51 µM)
In short: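 HEK293/TRHR cells, 18 h, 37 °C; Ca2+ dye 2 h; cpd 5 min RT; TRH 1 nM final; fluorescence read 3 min, 1 s intervals; 15 concs, triplicate.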

Measured: Potency

N[C@H](C(=O)O)[C@@H](O)c1ccc(O)c(O)c1
not listed: [18] | [19]
inactive: all other assays above

CCCCCCC1CCC(=O)O1 (stereo not drawn)
not listed: [8] | [19]
inactive: all other assays above

C=COCC1CCC(COC=C)CC1 (stereo not drawn)
not listed: [13] | [16] | [18] | [19]
inactive: all other assays above

CC1OC1C1CCC2(C)OC2C1 (stereo not drawn)
not listed: [8] | [10] | [17] | [18] | [19]
inactive: all other assays above

CC(C)c1ccc2ncccc2c1
not listed: [7] | [8] | [10] | [16] | [19]
inactive: all other assays above

COCCOCC(OC)OC
not listed: [8]
inactive: all other assays above

CC1(C)[C@@H]2CC[C@@]1(C)[C@H](O)C2
not listed: [6] | [16]
inactive: all other assays above

CN(C)CCCN(C)CCCN(C)C
not listed: [8] | [10] | [11]
inactive: all other assays above

CC1=CC(=O)[C@H]2C[C@@H]1C2(C)C
not listed: [7] | [8] | [13] | [17]
inactive: all other assays above
